# Several values for one entry are separate records, joined by “and”; a condition that tells them apart may be missing. Equal values may be shown once. In all, about 5,500 compounds went through this assay and about 2,000 (36%) were called active. Another 18% or so got no clear call; they are omitted. The list shows a part of the results. Unmarked numbers belong to inactive results. No stated cut-off is given here; in the data, active means normalized growth mostly below about 0.91 (no sharp cut-off); inconclusive means no clear call, values can overlap the other calls; inactive means mostly above about 0.92.
# Assay: chemical genetic growth profiling, strain panel (AID 1159580);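 further: tested at 20 µM; growth read once vehicle control cultures reached saturation at 30 °C; 1 = growth at the plate median or of vehicle wells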
# Settings: S. cerevisiae deletion strains, growth OD
smiles,measurement,setting,value
CC(=O)O[C@@H]1CC[C@@]2(C)C(CC[C@]3(C)C2CC=C2C4CC(C)(C)CC[C@]4(C(=O)O)CC[C@]23C)C1(C)C (stereo partly drawn),normalized growth,"locus YAL021C, strain ccr4, stronger effect = lower value",0.949
same,normalized growth,"locus YAL026C, strain drs2, stronger effect = lower value",0.957
same,normalized growth,"locus YAL030W, strain snc1, stronger effect = lower value",0.98
same,normalized growth,"locus YBL061C, strain skt5, stronger effect = lower value",0.955
same,normalized growth,"locus YBR009C, strain hhf1, stronger effect = lower value",1.01
same,normalized growth,"locus YBR021W, strain FUR4, stronger effect = lower value",1
same,normalized growth,"locus YBR023C, strain chs3, stronger effect = lower value",0.918
same,normalized growth,"locus YBR171W, strain sec66, stronger effect = lower value",1
same,normalized growth,"locus YBR229C, strain ROT2, stronger effect = lower value",0.992
same,normalized growth,"locus YBR231C, strain swc5, stronger effect = lower value",0.913
same,normalized growth,"locus YBR279W, strain paf1, stronger effect = lower value",0.982
same,normalized growth,"locus YCL011C, strain gbp2, stronger effect = lower value",0.965
same,normalized growth,"locus YCL016C, strain dcc1, stronger effect = lower value",0.96
same,normalized growth,"locus YCL029C, strain bik1, stronger effect = lower value",0.996
same,normalized growth,"locus YCL061C, strain MRC1, stronger effect = lower value",1
same,normalized growth,"locus YCL069W, strain vba3, stronger effect = lower value",1.01
same,normalized growth,"locus YCR088W, strain abp1, stronger effect = lower value",1.01
same,normalized growth,"locus YDL005C, strain med2, stronger effect = lower value",0.99
same,normalized growth,"locus YDL035C, strain GPR1, stronger effect = lower value",1.05
same,normalized growth,"locus YDL040C, strain nat1, stronger effect = lower value",1
same,normalized growth,"locus YDL074C, strain BRE1, stronger effect = lower value",1.07
same,normalized growth,"locus YDL101C, strain DUN1, stronger effect = lower value",0.975
same,normalized growth,"locus YDL134C, strain PPH21, stronger effect = lower value",0.974
same,normalized growth,"locus YDL185W, strain tfp1, stronger effect = lower value",0.976
same,normalized growth,"locus YDL192W, strain arf1, stronger effect = lower value",1.01
same,normalized growth,"locus YDR001C, strain nth1, stronger effect = lower value",1.01
same,normalized growth,"locus YDR069C, strain doa4, stronger effect = lower value",0.84 (active)
same,normalized growth,"locus YDR101C, strain arx1, stronger effect = lower value",1.02
same,normalized growth,"locus YDR137W, strain rgp1, stronger effect = lower value",1.02
same,normalized growth,"locus YDR159W, strain sac3, stronger effect = lower value",1.03
same,normalized growth,"locus YDR162C, strain NBP2, stronger effect = lower value",1.03
same,normalized growth,"locus YDR195W, strain ref2",1.04
same,normalized growth,"locus YDR297W, strain sur2, stronger effect = lower value",0.939
same,normalized growth,"locus YDR318W, strain mcm21, stronger effect = lower value",1.01
same,normalized growth,"locus YDR334W, strain swr1, stronger effect = lower value",0.985
same,normalized growth,"locus YDR335W, strain msn5, stronger effect = lower value",0.957
same,normalized growth,"locus YDR388W, stronger effect = lower value",0.983
same,normalized growth,"locus YDR392W, strain spt3, stronger effect = lower value",0.95
same,normalized growth,"locus YDR502C, strain sam2, stronger effect = lower value",0.978
same,normalized growth,"locus YEL003W, strain gim4, stronger effect = lower value",0.976
same,normalized growth,"locus YEL037C, strain rad23, stronger effect = lower value",0.99
same,normalized growth,"locus YEL061C, strain CIN8 (second series), stronger effect = lower value",1.01
same,normalized growth,"locus YEL061C, strain CIN8, stronger effect = lower value",1
same,normalized growth,"locus YER015W, strain faa2, stronger effect = lower value",0.936
same,normalized growth,"locus YER016W, strain bim1, stronger effect = lower value",0.965
same,normalized growth,"locus YER110C, stronger effect = lower value",0.976
same,normalized growth,"locus YER111C, strain swi4, stronger effect = lower value",0.96
same,normalized growth,"locus YER155C, strain BEM2 (second series), stronger effect = lower value",0.964
same,normalized growth,"locus YER155C, strain BEM2, stronger effect = lower value",0.985
same,normalized growth,"locus YER167W, strain BCK2, stronger effect = lower value",1.01
same,normalized growth,"locus YFR010W, strain ubp6, stronger effect = lower value",0.949
same,normalized growth,"locus YGL078C, strain dbp3, stronger effect = lower value",0.977
same,normalized growth,"locus YGL086W, strain mad1, stronger effect = lower value",1.04
same,normalized growth,"locus YGL167C, strain pmr1, stronger effect = lower value",0.986
same,normalized growth,"locus YGL173C, strain kem1, stronger effect = lower value",0.902 (active)
same,normalized growth,"locus YGL227W, strain vid30, stronger effect = lower value",1.01
same,normalized growth,"locus YGL240W, strain doc1, stronger effect = lower value",1.08
same,normalized growth,"locus YGL248W, strain PDE1, stronger effect = lower value",0.998
same,normalized growth,"locus YGL253W, strain hxk2, stronger effect = lower value",0.984
same,normalized growth,"locus YGR135W, strain pre9, stronger effect = lower value",0.954
same,normalized growth,"locus YGR229C, strain SMI1, stronger effect = lower value",0.988
same,normalized growth,"locus YGR252W, strain gcn5, stronger effect = lower value",0.982
same,normalized growth,"locus YHR013C, strain ard1, stronger effect = lower value",0.933
same,normalized growth,"locus YHR027C, strain rpn1, stronger effect = lower value",0.913 (active)
same,normalized growth,"locus YHR030C, strain SLT2, stronger effect = lower value",0.983
same,normalized growth,"locus YHR079C, strain IRE1 (second series), stronger effect = lower value",0.983
same,normalized growth,"locus YHR079C, strain IRE1, stronger effect = lower value",0.974
same,normalized growth,"locus YHR094C, strain hxt1, stronger effect = lower value",0.987
same,normalized growth,"locus YHR129C, strain ARP1, stronger effect = lower value",0.995
same,normalized growth,"locus YHR142W, strain chs7, stronger effect = lower value",0.958
same,normalized growth,"locus YHR200W, strain rpn10, stronger effect = lower value",0.987
same,normalized growth,"locus YIL066C, strain RNR3, stronger effect = lower value",1.03
same,normalized growth,"locus YIL073C, strain SPO22, stronger effect = lower value",1.01
same,normalized growth,"locus YIL125W, strain kgd1, stronger effect = lower value",0.999
same,normalized growth,"locus YIR030C, strain dcg1, stronger effect = lower value",0.985
same,normalized growth,"locus YJL092W, strain hpr5, stronger effect = lower value",1.01
same,normalized growth,"locus YJL095W, strain BCK1 (second series), stronger effect = lower value",0.966
same,normalized growth,"locus YJL095W, strain BCK1, stronger effect = lower value",1.01 and 0.986
same,normalized growth,"locus YJL115W, strain asf1, stronger effect = lower value",1.01
same,normalized growth,"locus YJL129C, strain trk1, stronger effect = lower value",1.02
same,normalized growth,"locus YJL134W, strain LCB3, stronger effect = lower value",0.996
same,normalized growth,"locus YJL154C, strain vps35, stronger effect = lower value",1.03
same,normalized growth,"locus YJL164C, strain tpk1, stronger effect = lower value",0.927
same,normalized growth,"locus YJL166W, strain qcr8, stronger effect = lower value",0.953
same,normalized growth,"locus YJL168C, strain set2, stronger effect = lower value",0.987
same,normalized growth,"locus YJL187C, strain SWE1 (second series), stronger effect = lower value",0.976
same,normalized growth,"locus YJR043C, strain POL32, stronger effect = lower value",1.06
same,normalized growth,"locus YJR066W, strain TOR1, stronger effect = lower value",0.882
same,normalized growth,"locus YKL009W, strain mrt4, stronger effect = lower value",1.03
same,normalized growth,"locus YKL068W, stronger effect = lower value",1.02
same,normalized growth,"locus YKL085W, strain MDH1 (second series), stronger effect = lower value",1.04
same,normalized growth,"locus YKL085W, strain MDH1, stronger effect = lower value",1.04
same,normalized growth,"locus YKL160W, strain elf1, stronger effect = lower value",0.954
same,normalized growth,"locus YKL190W, strain CNB1, stronger effect = lower value",1.03
same,normalized growth,"locus YKR001C, strain vps1, stronger effect = lower value",1
same,normalized growth,"locus YKR026C, strain gcn3, stronger effect = lower value",1.01
same,normalized growth,"locus YKR091W, strain srl3, stronger effect = lower value",1
same,normalized growth,"locus YLL001W, strain dnm1, stronger effect = lower value",1.01
same,normalized growth,"locus YLL026W, stronger effect = lower value",1
same,normalized growth,"locus YLL041C, strain sdh2, stronger effect = lower value",0.996
same,normalized growth,"locus YLR027C, strain aat2, stronger effect = lower value",0.981
same,normalized growth,"locus YLR039C, strain RIC1, stronger effect = lower value",1.1
same,normalized growth,"locus YLR058C, strain SHM2, stronger effect = lower value",0.989
same,normalized growth,"locus YLR102C, strain apc9, stronger effect = lower value",0.981
same,normalized growth,"locus YLR113W, strain HOG1, stronger effect = lower value",0.975
same,normalized growth,"locus YLR221C, strain rsa3, stronger effect = lower value",0.954
same,normalized growth,"locus YLR258W, strain gsy2, stronger effect = lower value",0.98
same,normalized growth,"locus YLR262C, strain YPT6 (second series), stronger effect = lower value",0.886
same,normalized growth,"locus YLR262C, strain YPT6, stronger effect = lower value",1.14
same,normalized growth,"locus YLR268W, strain sec22, stronger effect = lower value",1.01
same,normalized growth,"locus YLR320W, strain mms22, stronger effect = lower value",0.968
same,normalized growth,"locus YLR330W, strain CHS5, stronger effect = lower value",1
same,normalized growth,"locus YLR342W, strain FKS1 (second series), stronger effect = lower value",1.05
same,normalized growth,"locus YLR342W, strain FKS1, stronger effect = lower value",0.919
same,normalized growth,"locus YLR357W, strain rsc2, stronger effect = lower value",0.893
same,normalized growth,"locus YLR370C, strain arc18, stronger effect = lower value",0.957
same,normalized growth,"locus YLR371W, strain rom2, stronger effect = lower value",0.991
same,normalized growth,"locus YLR384C, strain iki3, stronger effect = lower value",0.981
same,normalized growth,"locus YLR418C, strain cdc73, stronger effect = lower value",0.984
same,normalized growth,"locus YML016C, strain PPZ1, stronger effect = lower value",0.99
same,normalized growth,"locus YML032C, strain rad52, stronger effect = lower value",1.01
same,normalized growth,"locus YML120C, strain ndi1, stronger effect = lower value",0.999
same,normalized growth,"locus YML124C, strain tub3, stronger effect = lower value",0.99
same,normalized growth,"locus YMR058W, strain fet3, stronger effect = lower value",0.655 (active)
same,normalized growth,"locus YMR078C, strain ctf18, stronger effect = lower value",0.977
same,normalized growth,"locus YMR125W, strain sto1, stronger effect = lower value",1.01
same,normalized growth,"locus YMR129W, stronger effect = lower value",1.01
same,normalized growth,"locus YMR205C, strain PFK2, stronger effect = lower value",0.991
same,normalized growth,"locus YMR223W, strain ubp8, stronger effect = lower value",0.985
same,normalized growth,"locus YMR231W, strain pep5, stronger effect = lower value",0.99
same,normalized growth,"locus YMR263W, strain SAP30, stronger effect = lower value",0.985
same,normalized growth,"locus YMR307W, strain GAS1, stronger effect = lower value",0.985
same,normalized growth,"locus YNL067W, strain RPL9B, stronger effect = lower value",0.973
same,normalized growth,"locus YNL071W, strain lat1, stronger effect = lower value",1.02
same,normalized growth,"locus YNL153C, strain GIM3, stronger effect = lower value",0.988
same,normalized growth,"locus YNL183C, strain NPR1, stronger effect = lower value",0.914
same,normalized growth,"locus YNL209W, strain ssb2, stronger effect = lower value",0.793 (active)
same,normalized growth,"locus YNL233W, strain BNI4, stronger effect = lower value",0.991
same,normalized growth,"locus YNL248C, strain rpa49, stronger effect = lower value",1.03
same,normalized growth,"locus YNL250W, strain rad50, stronger effect = lower value",0.959
same,normalized growth,"locus YNL271C, strain bni1, stronger effect = lower value",0.981
same,normalized growth,"locus YNL298W, strain CLA4, stronger effect = lower value",0.995
same,normalized growth,"locus YNL307C, strain MCK1, stronger effect = lower value",0.985
same,normalized growth,"locus YNL322C, strain KRE1 (second series), stronger effect = lower value",0.988
same,normalized growth,"locus YNR049C, strain mso1, stronger effect = lower value",1.01
same,normalized growth,"locus YNR052C, strain pop2, stronger effect = lower value",0.985
same,normalized growth,"locus YOL012C, strain htz1",0.851
same,normalized growth,"locus YOL147C, strain pex11, stronger effect = lower value",1.01
same,normalized growth,"locus YOR001W, strain rrp6, stronger effect = lower value",1.02
same,normalized growth,"locus YOR061W, strain CKA2, stronger effect = lower value",1.04
same,normalized growth,"locus YOR069W, strain VPS5, stronger effect = lower value",0.989
same,normalized growth,"locus YOR070C, strain gyp1, stronger effect = lower value",0.986
same,normalized growth,"locus YOR080W, strain dia2, stronger effect = lower value",1
same,normalized growth,"locus YOR083W, strain WHI5, stronger effect = lower value",0.968
same,normalized growth,"locus YOR106W, strain vam3, stronger effect = lower value",0.852 (active)
same,normalized growth,"locus YOR136W, strain idh2, stronger effect = lower value",0.979
same,normalized growth,"locus YOR144C, strain elg1, stronger effect = lower value",0.981
same,normalized growth,"locus YOR184W, strain ser1, stronger effect = lower value",1.05
same,normalized growth,"locus YOR231W, strain MKK1, stronger effect = lower value",0.966
same,normalized growth,"locus YOR265W, strain rbl2, stronger effect = lower value",0.984
same,normalized growth,"locus YOR270C, strain vph1, stronger effect = lower value",0.946
same,normalized growth,"locus YOR290C, strain snf2, stronger effect = lower value",0.983
same,normalized growth,"locus YOR316C, strain cot1, stronger effect = lower value",0.98
same,normalized growth,"locus YPL051W, strain arl3, stronger effect = lower value",0.833 (active)
same,normalized growth,"locus YPL078C, strain atp4, stronger effect = lower value",0.992
same,normalized growth,"locus YPL106C, strain sse1, stronger effect = lower value",0.923
same,normalized growth,"locus YPL240C, strain hsp82, stronger effect = lower value",0.985
same,normalized growth,"locus YPL256C, strain CLN2, stronger effect = lower value",0.982
same,normalized growth,"locus YPR119W, strain clb2, stronger effect = lower value",0.981
same,normalized growth,"locus YPR141C, strain kar3, stronger effect = lower value",0.982
same,normalized growth,"locus YPR163C, strain tif3, stronger effect = lower value",0.991
same,normalized growth,"locus YPR167C, strain met16, stronger effect = lower value",0.987
same,normalized growth,"strain wtn01, stronger effect = lower value",1.03

# — PubChem BioAssay AID1159580 (chemical genetic matrix, 2015)
